# The full ranking holds about 8,300 sequences; the median of “log2 fold change of degron read counts, EGFP-low vs EGFP+ sorted cells (limma voom), compound-induced degradation” is about -1.1, and the highest 2% start at about 3.2. Only a selection was taken, and the highest values are over-represented in it overall.
# T1: CRBN, Q96SW2
# T1 chain: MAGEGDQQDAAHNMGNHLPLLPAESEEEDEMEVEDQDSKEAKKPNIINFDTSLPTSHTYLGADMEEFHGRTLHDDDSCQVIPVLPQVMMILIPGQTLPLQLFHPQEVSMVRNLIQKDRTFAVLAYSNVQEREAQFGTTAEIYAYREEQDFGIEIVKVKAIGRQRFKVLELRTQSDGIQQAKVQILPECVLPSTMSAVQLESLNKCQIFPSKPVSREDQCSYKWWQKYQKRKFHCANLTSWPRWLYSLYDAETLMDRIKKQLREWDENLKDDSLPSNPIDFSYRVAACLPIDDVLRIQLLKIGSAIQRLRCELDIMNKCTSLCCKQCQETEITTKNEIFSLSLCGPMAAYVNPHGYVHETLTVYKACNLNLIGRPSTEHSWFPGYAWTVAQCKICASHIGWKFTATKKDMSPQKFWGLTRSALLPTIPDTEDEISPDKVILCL
# B1: 46F_47S_49P_50Q_52G_53A_54H_55F_67L_, Q9UKT9 (peptide)
# chain: FSCPQCGAHFTQKGNLLRHIKL
# B2: 46F_47S_49S_50V_52G_53H_54M_55F_67L_, Q9UKT9 (peptide)
# chain: FSCSVCGHMFTQKGNLLRHIKL
# B3: 46F_47H_49N_50I_52G_53A_54G_55F_67L_, Q9UKT9 (peptide)
# chain: FHCNICGAGFTQKGNLLRHIKL
# B4: 46F_47S_49P_50I_52G_53R_54F_55F_67L_, Q9UKT9 (peptide)
# chain: FSCPICGRFFTQKGNLLRHIKL
# B5: 46F_47K_49E_50I_52G_53R_54D_55F_67L_, Q9UKT9 (peptide)
# chain: FKCEICGRDFTQKGNLLRHIKL
# B6: 46F_47Y_49P_50I_52G_53R_54F_55F_67L_, Q9UKT9 (peptide)
# chain: FYCPICGRFFTQKGNLLRHIKL
# B7: 46L_47L_49E_50I_52G_53F_54A_55C_67L_, Q9UKT9 (peptide)
# chain: LLCEICGFACTQKGNLLRHIKL
# B8: 46F_47L_49D_50Q_52G_53A_54Y_55F_67L_, Q9UKT9 (peptide)
# chain: FLCDQCGAYFTQKGNLLRHIKL
# B9: 46L_47L_49E_50I_52G_53F_54Q_55C_67L_, Q9UKT9 (peptide)
# chain: LLCEICGFQCTQKGNLLRHIKL
# B10: 46L_47S_49E_50I_52G_53F_54Q_55C_67L_, Q9UKT9 (peptide)
# chain: LSCEICGFQCTQKGNLLRHIKL
# B11: 46L_47D_49E_50I_52G_53F_54Q_55C_67L_, Q9UKT9 (peptide)
# chain: LDCEICGFQCTQKGNLLRHIKL
# B12: 46L_47Y_49E_50I_52G_53F_54Q_55C_67L_, Q9UKT9 (peptide)
# chain: LYCEICGFQCTQKGNLLRHIKL
# B13: 46L_47A_49E_50I_52G_53F_54Q_55C_67L_, Q9UKT9 (peptide)
# chain: LACEICGFQCTQKGNLLRHIKL
# B14: 46L_47I_49E_50I_52G_53F_54Q_55C_67L_, Q9UKT9 (peptide)
# chain: LICEICGFQCTQKGNLLRHIKL
# B15: 46L_47Q_49E_50I_52G_53F_54Q_55C_67L_, Q9UKT9 (peptide)
# chain: LQCEICGFQCTQKGNLLRHIKL
# B16: 46L_47W_49E_50I_52G_53F_54Q_55C_67L_, Q9UKT9 (peptide)
# chain: LWCEICGFQCTQKGNLLRHIKL
# B17: 46L_47M_49E_50I_52G_53F_54Q_55C_67L_, Q9UKT9 (peptide)
# chain: LMCEICGFQCTQKGNLLRHIKL
# B18: 46L_47C_49E_50I_52G_53F_54Q_55C_67L_, Q9UKT9 (peptide)
# chain: LCCEICGFQCTQKGNLLRHIKL
# B19: 46L_47E_49E_50I_52G_53F_54Q_55C_67L_, Q9UKT9 (peptide)
# chain: LECEICGFQCTQKGNLLRHIKL
# B20: 46L_47F_49E_50I_52G_53F_54Q_55C_67L_, Q9UKT9 (peptide)
# chain: LFCEICGFQCTQKGNLLRHIKL
# B21: 46F_47M_49E_50Q_52G_53A_54P_55F_67L_, Q9UKT9 (peptide)
# chain: FMCEQCGAPFTQKGNLLRHIKL
# B22: 46F_47T_49E_50I_52G_53H_54I_55F_67L_, Q9UKT9 (peptide)
# chain: FTCEICGHIFTQKGNLLRHIKL
# B23: 46F_47G_49D_50I_52G_53A_54N_55F_67L_, Q9UKT9 (peptide)
# chain: FGCDICGANFTQKGNLLRHIKL
# B24: 46F_47Y_49N_50Q_52G_53R_54H_55F_67L_, Q9UKT9 (peptide)
# chain: FYCNQCGRHFTQKGNLLRHIKL
# B25: 46F_47R_49N_50Q_52G_53H_54L_55F_67L_, Q9UKT9 (peptide)
# chain: FRCNQCGHLFTQKGNLLRHIKL
# B26: 46L_47F_49N_50Q_52G_53F_54A_55C_67L_, Q9UKT9 (peptide)
# chain: LFCNQCGFACTQKGNLLRHIKL
# B27: 46L_47A_49N_50Q_52G_53F_54E_55C_67L_, Q9UKT9 (peptide)
# chain: LACNQCGFECTQKGNLLRHIKL
# B28: 46F_47Y_49N_50Q_52G_53R_54L_55F_67L_, Q9UKT9 (peptide)
# chain: FYCNQCGRLFTQKGNLLRHIKL
# Biological target: T1, CRBN, Q96SW2
# Assay: log2 fold change of degron read counts, EGFP-low vs EGFP+ sorted cells (limma voom), compound-induced degradation; higher = more compound-induced degradation of the degron-EGFP fusion; degrons are variants of IKZF1/3 zinc finger 2; compound dose not given here
# Conditions: Jurkat, 18 h
# [1] = compound: compound 19 (5-tert-butyl-thalidomide)
# [2] = compound: compound 22 (5-morpholino-thalidomide)
# [3] = compound: compound 33 (diphenyl IMiD analogue)
# 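Also: pooled lentiviral library of zinc finger degron-EGFP fusions in mCherry-positive Jurkat cells, FACS-sorted after compound exposure, with degron abundance counted by next-generation sequencing.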
Sequence,log2 fold change of degron read counts [1],log2 fold change of degron read counts [2],log2 fold change of degron read counts [3],log2 fold change of degron read counts (compound: thalidomide)
B1,-1.06,-2.04,-0.649,-1.51
B2,-2.17,-2.85,-2.33,-2.67
B3,1.76,0.175,1.2,-0.885
B4,-0.54,-1.4,-0.477,-1.17
B5,-3.16,-3.46,-3.24,-2.51
B6,-0.827,-0.851,-1,-2.07
B7,0.644,-0.727,0.56,1.35
B8,-3.04,-2.52,-2.25,-2.41
B9,0.49,-0.719,0.751,1.99
B10,2.4,1.95,0.752,1.19
B11,-0.786,-1.68,-1.53,-0.616
B12,3.53,3.71,2.78,1.8
B13,3.16,2.06,0.631,0.66
B14,0.761,2.3,2.38,3
B15,0.99,0.223,1.43,3.3
B16,3.2,3.49,2.53,1.13
B17,0.286,0.912,2.55,2.04
B18,1.95,1.72,1.6,1.91
B19,-0.896,-1.36,0.772,2.01
B20,3.43,3.41,1.96,2.09
B21,-0.389,-0.627,1.41,-0.399
B22,-2.87,-3.7,-2.68,-2.59
B23,-0.278,-0.474,0.0264,-0.564
B24,-2.11,-2.71,-2.01,-2.05
B25,-2.18,-2.82,-2.46,-2.45
B26,-0.744,-1.36,-1.06,-1.14
B27,-2.6,-2.34,-2.97,-2.24
B28,-1.45,-2.33,-2.01,-1.7
